The source of these data is PubChem BioAssay (NCATS).

The structures appear in SMILES notation. Records with an inconclusive call do not appear. Activity calls are given as the source filed them. Unless noted, calls follow the shape of the dose curve; as a rule, active = well fitted curve in the direction sought with a large enough effect; inconclusive = small, poorly fitted or top-dose-only effect, or another doubt; inactive = no such curve, though single readings can be large; an effect the other way counts as inactive or inconclusive.

For assay [1], the target named is Aldehyde dehydrogenase, mitochondrial (Homo sapiens) (UniProt P05091). In words: qHTS for Inhibitors of the Aldehyde Dehydrogenase Family (ALDH2) Confirmatory screens (AID 2061303; active = well fitted inhibition curve with a large enough effect; title and protocol of this record describe different tests; also: nearly all actives have a fitted effect of over 45% in size; also: potency is read from the fitted curve at half-maximal effect). The following applies: ALDH inhibition qHTS; series mostly up to 45.4 µM.
Assay [2] shares this target. In words: qHTS for Inhibitors of the Aldehyde Dehydrogenase Family (ALDH2) Primary screen (AID 2061308). Also: nearly all actives have a fitted effect of over 55% in size. Also: potency is read from the fitted curve at half-maximal effect. The following applies: ALDH2 enzyme inhibition qHTS, 1536-well; series mostly up to 56 µM.
Assay [3] addresses Retinaldehyde dehydrogenase 3 (Homo sapiens) (UniProt P47895). Nature of the assay: qHTS for Inhibitors of the Aldehyde Dehydrogenase Family (ALDH1A3) Confirmatory screens (AID 2061311). Also: nearly all actives have a fitted effect of over 60% in size. Also: potency is read from the fitted curve at half-maximal effect. The following applies: ALDH inhibition qHTS; series mostly up to 46 µM.
Assay [4] has as its target Retinal dehydrogenase 2 (Homo sapiens) (UniProt O94788). Nature of the assay: qHTS for Inhibitors of the Aldehyde Dehydrogenase Family (ALDH1A2) Confirmation screens (AID 2061314). Also: nearly all actives have a fitted effect of over 65% in size. Also: potency is read from the fitted curve at half-maximal effect. The following applies: ALDH1A2 enzyme inhibition qHTS confirmation; series mostly up to 45.9 µM.
In assay [5] the target is Retinaldehyde dehydrogenase 3 (Homo sapiens) (UniProt P47895). In words: qHTS for Inhibitors of the Aldehyde Dehydrogenase Family (ALDH1A3) Primary screen (AID 2061315). The following applies: ALDH inhibition qHTS; series mostly up to 56 µM.
Assay [6] concerns the target Aldehyde dehydrogenase 1A1 (Homo sapiens) (UniProt P00352). In words: qHTS for Inhibitors of the Aldehyde Dehydrogenase Family (ALDH1A1) Confirmatory screens (AID 2061316). Also: nearly all actives have a fitted effect of over 65% in size. Also: potency is read from the fitted curve at half-maximal effect. The following applies: ALDH inhibition qHTS; series mostly up to 47.3 µM.
Assay [7] is described as follows: BET inhibitor-based combinations targeting novel dependencies in MECOM-rearranged (r) AML: OCI-AML3 cell line (AID 2202232). Also: potency is read from the fitted curve at half-maximal effect; nearly all actives have a fitted effect of over 35% in size. The following applies: CellTiter-Glo luminescence, 48 h; Potency: OCI-AML3 viability; series mostly up to 46 µM. The method in brief:
(§1)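 Here, 11-point titrations of each agent were applied to 500 seeded cells and incubated 48 hr; CellTiter-Glo signal, scaled against DMSO and empty wells, was integrated as AUC, then Z-scored within the individual line.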

Assay [8] is described as follows: BET inhibitor-based combinations targeting novel dependencies in MECOM-rearranged (r) AML: MV-4-11 cell line (AID 2202233). Also: potency is read from the fitted curve at half-maximal effect; nearly all actives have a fitted effect of over 45% in size. The following applies: MV-4-11 AML viability, CellTiter-Glo luminescence, 48 h; series mostly up to 46 µM. The method in brief:
(§2)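 Normalized to DMSO and empty-well controls, the luminescence data from CellTiter-Glo after 48 hr drug exposure were fitted across 11 concentrations. Reported metrics are area under the dose-response curve and its Z-transformed form.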

The nature of assay [9]: BET inhibitor-based combinations targeting novel dependencies in MECOM-rearranged (r) AML: HNT-34 cell line (AID 2202234). Also: potency is read from the fitted curve at half-maximal effect; nearly all actives have a fitted effect of over 35% in size. The conditions noted are these: HNT-34 AML viability, CellTiter-Glo luminescence, 48 h; series mostly up to 46 µM. The method in brief:
as §2

A short description of assay [10]: BET inhibitor-based combinations targeting novel dependencies in MECOM-rearranged (r) AML: UCSD-AML1 cell line (AID 2202235). Also: potency is read from the fitted curve at half-maximal effect; nearly all actives have a fitted effect of over 40% in size. The conditions noted are these: UCSD-AML1 AML cells viability, CellTiter-Glo, 48 h; series mostly up to 46 µM. The method in brief: as §2
A short description of assay [11]: BET inhibitor-based combinations targeting novel dependencies in MECOM-rearranged (r) AML: AML-194 cell line (AID 2202237; also: potency is read from the fitted curve at half-maximal effect; nearly all actives have a fitted effect of over 40% in size). The following applies: AML-194 (MECOM-r AML) viability, CellTiter-Glo, 48 h; series mostly up to 46 µM. The method in brief:
as §1

The target in assay [12] is Retinaldehyde dehydrogenase 3 (Homo sapiens) (UniProt P47895). Nature of the assay: qHTS for Inhibitors of the Aldehyde Dehydrogenase Family (ALDH1A3) Validation screen (AID 2061312). Also: nearly all actives have a fitted effect of over 45% in size. The conditions noted are these: ALDH1A3 enzyme inhibition qHTS validation, fluorescence; series mostly up to 84.7 µM.

In the case of `N#CC1CCN(c2nc(-c3ccc(Br)cc3)cs2)CC1`, the Potency entry in [1], in assay [2], in assay [3], in [4] and in assay [5] was “inactive” each time.
Consider `Cc1cnc(-c2ccccc2C(C)O)nc1NCC1CCN(c2cccnc2)CC1` (stereo not drawn), for which the Potency result in [1], in assay [2], in assay [3] and in [5] was “inactive” each time. Moreover, in [4], the Potency was 12.7 µM (active).
In the case of `O=C(Nc1cncc(O)c1)c1cccs1`, the values for the Potency in [1], in assay [3] and in assay [4] were 12.7 µM (active), 12.7 µM (active) and 2.25 µM (active), respectively. Moreover, the Potency entry in assay [2] and in assay [5] was “inactive” throughout.
Consider `Cc1ccc2nc3sc(C(=O)N4CCN(C)CC4)cc3cc2c1`, for which the Potency entry in assay [1] and in assay [2] was “inactive” throughout. For the same molecule, the figures for the Potency in assay [3] and in [4] were 22.5 µM (active) and 10.1 µM (active), respectively.
`C#Cc1nc(Nc2cccc(Cl)c2)nc(NC2CCCC2)n1`: the Potency was 31.6 µM (active) in [1], 14.1 µM (active) in assay [3] and 8.91 µM (active) in assay [4]. In addition, the Potency result in [2] and in [5] was “inactive” each time.
As for `NC(=O)C1CCN(c2nc(-c3ccc(Cl)cc3)cs2)CC1`, the Potency entry in [1], in assay [2], in assay [3], in assay [4], in assay [5] and in assay [6] was “inactive” throughout.
On to `CC(C)(C)OC(=O)NC1CCN(c2nc(-c3ccc(Br)cc3)cs2)CC1`, for which the Potency entry in [1], in assay [2], in assay [3], in assay [4], in [5] and in assay [6] was “inactive” in each case.
`CCOc1ccccc1-c1nnc2n1N=C(c1cccc(OC)c1)CS2`: the Potency entry in assay [1], in assay [2], in assay [3], in assay [4] and in [5] was “inactive” in each case.
`COc1ccc([N+](=O)[O-])c(S(=O)(=O)c2ccccc2)n1`: the Potency was 17.8 µM (active) in [1]; 4.47 µM (active) in assay [2]; 5.65 µM (active) in [3]; 15.8 µM (active) in assay [4]; 2.01 µM (active) in [6].
For the molecule `O=C1Nc2ccccc2/C1=C\c1ccc(O)c(F)c1`, the Potency in assay [1] was 0.224 µM (active); in assay [2], 2.51 µM (active); in [3], 15.8 µM (active); in [4], 5.65 µM (active). Besides, the Potency result in assay [5] and in assay [6] was “inactive” throughout.
For `Brc1ccc(-c2csc(N3CCC(c4nn[nH]n4)CC3)n2)cc1`, the Potency result in [1], in assay [2], in assay [3], in assay [4] and in assay [5] was “inactive” in each case.
For `NC(=O)C1CCN(c2ncc(-c3cccc(N4CCOCC4)c3)s2)CC1`, the Potency entry in assay [1], in assay [2], in assay [3], in [4] and in assay [5] was “inactive” each time. In addition, in assay [6], the Potency is 6.34 µM (active).
Consider `COc1ccc([N+](=O)[O-])c(S(=O)(=O)c2ccc(Cl)cc2)n1`, for which the Potency was 5.04 µM (active) in [1]; 1.78 µM (active) in assay [2]; 10 µM (active) in [3]; 15.8 µM (active) in assay [4]; 1.27 µM (active) in assay [6].
Consider `N#Cc1cc(C2=Nc3ccc(Br)cc3NC(=O)C2)ccn1`, for which the Potency entry in assay [1], in [2], in [3], in assay [4], in [5] and in assay [6] was “inactive” throughout.
For the molecule `Cc1ccc(S(=O)(=O)c2ccc([N+](=O)[O-])cn2)cc1`, the Potency in assay [1] is 2 µM (active); in assay [2] it was 2 µM (active); in assay [3], 4.47 µM (active); in assay [4], 1.13 µM (active); in assay [6] it was 0.634 µM (active).
Consider `COc1cc(O)c(C(CC(=O)N2CCCC(C(C)C)C2)c2ccc3c(c2)OCO3)c(OC)c1` (stereo not drawn), for which the Potency result in [1], in [2], in [3], in assay [4] and in assay [5] was “inactive” in each case.
With `N#CN1CCC(NS(=O)(=O)c2ccc(F)cc2)CC1`, the Potency result in [1], in assay [2], in [3], in assay [4], in [5] and in assay [6] was “inactive” throughout.
Consider `CCc1nc2c(sc3nc4c(cc32)COC(C)(C)C4)c(=O)n1Cc1ccco1`, for which the Potency is 6.34 µM (active) in [1], 7.98 µM (active) in [3], 7.12 µM (active) in assay [4] and 0.634 µM (active) in assay [6]. Moreover, the Potency entry in [2] is “inactive”.
Regarding `O=C(CN1C(=O)CC(c2ccco2)Sc2ccccc21)Nc1ccccc1F` (stereo not drawn), the Potency result in assay [1], in assay [2], in [3], in [4] and in [5] was “inactive” throughout. Further, the Potency in assay [6] is 2.52 µM (active).
As to `O=C1CC(c2ccccc2)CC2=C1C1(CCCC1)N=C(Nc1nc3ccccc3o1)N2` (stereo not drawn), the Potency entry in assay [1], in assay [2], in assay [3], in assay [4], in assay [5] and in [6] was “inactive” each time.
`O=C1CCCC2=C1C(c1[nH]ncc1Cl)NC(=NCc1ncc[nH]1)N2` (stereo not drawn): the Potency entry in [1], in assay [2], in assay [3], in [4], in [5] and in assay [6] was “inactive” in each case.
As for `O=C(Nc1cncc(NC(=O)c2cccs2)c1)c1cccs1`, the Potency entry in assay [1], in assay [2], in assay [4], in assay [5] and in [6] was “inactive” each time. For the same molecule, the Potency in assay [3] was 28.3 µM (active).
As for `c1cn2cc(-c3ccc4cn[nH]c4c3)nc(Nc3ccc(N4CCOCC4)cc3)c2n1`, the Potency in assay [7] was 5.25 µM (active); in [8], 1.66 µM (active); in assay [9], 4.17 µM (active); in [10], 10.5 µM (active); in assay [11], 1.32 µM (active).
With `O=C(Nc1ccccc1Br)NC1CCN(c2ccc(C(F)(F)F)cn2)C1` (stereo not drawn), the Potency result in assay [2], in [12] and in [5] was “inactive” throughout.
For the molecule `CN(C)CCc1c[nH]c2ccc(C[C@H]3COC(=O)N3)cc12`, the Potency result in assay [2], in [12] and in [5] was “inactive” each time.
For `Cc1nc(NCc2ccc(-c3cccnc3)cc2)c2ccccc2n1`, the Potency entry in assay [1], in [2], in [4], in assay [5] and in [6] was “inactive” each time.
Regarding `COc1ccnc(NC(=S)N2CCN(c3ccc(Cl)c(Cl)c3)CC2)c1`, the Potency is 4.47 µM (active) in [1], 15.8 µM (active) in [2], 3.57 µM (active) in assay [4] and 4 µM (active) in [6].
Turning to `Cc1ccnc(NC(=S)N2CCN(c3cccc(Cl)c3Cl)CC2)c1`, the Potency in [1] was 11.3 µM (active); in [2], 6.31 µM (active); in [4], 14.2 µM (active); in assay [6], 3.18 µM (active).
